Source: PubChem
Sampled rows, rich in hits. Any-hit rate of the full collection: about 11%.
L3MBTL1 block – qHTS Assay for the Inhibitors of L3MBTL1 | AlphaScreen L3MBTL1–H3K9me1 peptide binding | Potency, µM (series often up to 57.1 µM), hits mostly inhibitors | 230,000 tested, 0.66% active | AID 485360, 2010; also: nearly all actives have a fitted effect of over 60% in size
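First, the protein-peptide complex forms for 30 min at room temperature (L3MBTL1 50 nM, biotinylated H3K9me1 peptide 75 nM). Next, compounds are pin-transferred and incubated 30 min. Finally, AlphaScreen beads are added and read after 30 min.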
BAZ2B block – qHTS Assay for Inhibitors of BAZ2B | Bromodomain adjacent to zinc finger domain protein 2B (Homo sapiens), Q9UIF8 | AlphaScreen BAZ2B-H3K14Ac peptide displacement | Potency, µM (highest dose often 114 µM), usual class: inhibitors | 360,000 tested, 4.4% active; also: nearly all actives have a fitted effect of over 60% in size
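In this displacement format the biotinylated H3(5-23) peptide acetylated at Lys14 serves as ligand at 50 nM, with BAZ2B at 50 nM in PBS pH 7.4 containing 0.01% Tween-20. Donor and acceptor beads are 10 ug/mL final.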
HP1b binding inh – HTS for Inhibitors of HP1-beta Chromodomain Interactions with Methylated Histone Tails. Chromobox protein homolog 1 (Homo sapiens), P83916. AlphaScreen HP1-beta / biotin-H3K9me3 peptide binding. Potency, µM (series often up to 114 µM), actives largely listed as inhibitors. 390,000 tested, 0.56% active. AID 540317, 2011; also: nearly all actives have a fitted effect of over 70% in size
Target sequence (P83916 whole entry, looked up): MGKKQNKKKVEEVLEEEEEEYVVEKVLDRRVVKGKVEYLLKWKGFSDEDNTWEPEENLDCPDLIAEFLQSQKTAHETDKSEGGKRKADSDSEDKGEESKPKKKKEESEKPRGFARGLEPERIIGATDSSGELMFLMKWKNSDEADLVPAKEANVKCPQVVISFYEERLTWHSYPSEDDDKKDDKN
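HP1-beta protein (50 nM final) preincubated 30 min at room temperature with biotinylated H3(1-18)K9me3 peptide (50 nM) in PBS pH 7.4, 0.01% Tween-20, then compound added for 30 min. AlphaScreen streptavidin donor/nickel chelate acceptor beads (10 ug/mL final), 30 min dark, luminescence read.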
JMJD2A Tudor – qHTS Assay for Inhibitors of JMJD2A-Tudor Domain; AlphaScreen JMJD2A-Tudor / H3K4me3 peptide binding; Potency, µM (highest dose often 114 µM), most hits filed as inhibitors; 390,000 tested, 4.4% active; also: nearly all actives have a fitted effect of over 50% in size
G9a inh – qHTS Assay for Inhibitors of Histone Lysine Methyltransferase G9a | Potency, µM (titrated, usually from 102 µM), hits mostly inhibitors | Histone-lysine N-methyltransferase EHMT2 (Homo sapiens), Q96KQ7 | AID 504332, 2011 | 350,000 tested, 8.8% active | G9a H3K9 monomethylation, AlphaScreen, 2 h; also: nearly all actives have a fitted effect of over 75% in size
Target sequence (Q96KQ7 913-1193 limits assumed): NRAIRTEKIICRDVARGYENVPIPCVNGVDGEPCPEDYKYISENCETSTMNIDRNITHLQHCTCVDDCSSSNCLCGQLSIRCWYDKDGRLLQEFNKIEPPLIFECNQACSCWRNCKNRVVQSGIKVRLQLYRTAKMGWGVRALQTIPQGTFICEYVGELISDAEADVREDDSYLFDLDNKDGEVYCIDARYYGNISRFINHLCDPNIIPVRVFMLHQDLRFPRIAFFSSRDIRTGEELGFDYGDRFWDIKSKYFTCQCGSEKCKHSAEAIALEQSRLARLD
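G9a (20 nM) preincubated 15 min RT with compounds, then 500 nM biotinylated H3K9 peptide and 20 uM SAM added; 2 h RT reaction. Monomethyl-H3K9 product detected by AlphaScreen with anti-H3K9me1 antibody, streptavidin donor and anti-rabbit IgG acceptor beads.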
Each line names hits and unclear results; the compound was inactive in the other large screens. Calls follow the shape of the dose curve; as a rule, active = well fitted inhibition curve with a large enough effect; inconclusive = small, poorly fitted or top-dose-only effect; inactive = no such curve, though single readings can be large or run the other way.

N#CC1=C(SCc2ccccc2)NC(=O)CC1c1ccc(O)cc1 (centres undefined)	none
CN1CCN(C(=O)/C=C/c2ccccc2)CC1	G9a inh inconclusive
Cc1nc(NCCc2ccccc2)c2oc3ccccc3c2n1	BAZ2B block inconclusive, G9a inh 79µM (no result: L3MBTL1 block)
COc1ccc(-c2cc(C(=O)Nc3ccn(Cc4ccc(C)cc4)n3)no2)cc1OC	none (no result: L3MBTL1 block)
CCOC=C1C(=O)N(C(C)=O)c2cc(OC)c(OC)cc21	JMJD2A Tudor inconclusive (no result: L3MBTL1 block, BAZ2B block, G9a inh)
CCOC(=O)c1c(NC(C)=O)sc(/C(C)=N/Nc2ccc(C(=O)O)cc2)c1C	BAZ2B block inconclusive, G9a inh 32µM (no result: L3MBTL1 block)
Cc1[nH]c(=O)cc2ccccc12	G9a inh 25µM
CCOC(=O)CSc1nnc(Cc2cc(=O)[nH]c(=O)[nH]2)n1-c1ccc(Cl)cc1	JMJD2A Tudor inconclusive, G9a inh 50µM
O=C(OCC(=O)N1CCc2ccccc21)c1c2c(nc3ccccc13)CCCC2	G9a inh inconclusive
Cc1ccc2nc(-c3cc(N)cc(N)c3)oc2c1	BAZ2B block 50µM, JMJD2A Tudor inconclusive
COc1ccc(Cc2c(O)nc(SCC(=O)NC34CC5CC(CC(C5)C3)C4)[nH]c2=O)cc1	BAZ2B block inconclusive, G9a inh 45µM
COc1ccc(-n2c(COc3ccc(C)cc3)n[nH]c2=S)cc1	none (no result: G9a inh)
CCOc1cc(/C=N/NC(=O)c2ccc(-c3csc(Nc4ccc(C)cc4)n3)cc2)ccc1OCC(=O)O	BAZ2B block 25µM, JMJD2A Tudor inconclusive, G9a inh 45µM
C[n+]1nc(Nc2ccccc2)sc1-c1ccc(C(=O)O)cc1	none (no result: L3MBTL1 block, HP1b binding inh, JMJD2A Tudor)
Cc1ccc(C(=O)Nc2ccc3nc(SCC(=O)N4CCCc5ccccc54)sc3c2)cc1	none (no result: L3MBTL1 block)
Cc1nc([N+](=O)[O-])c(C(=O)OCc2ccccc2)n1C	none (no result: L3MBTL1 block)
COc1cccc(CNC(=O)CCCc2nnc3n(C)c(=O)c4sccc4n23)c1	none (no result: L3MBTL1 block)
COc1ccc(/C=C2\SC(=N)N(c3ccc(F)cc3)C2=O)cc1OC	none (no result: L3MBTL1 block)
COc1cccc(CNC(=O)CCc2c(C)c3cc4c(C)coc4c(C)c3oc2=O)c1	JMJD2A Tudor inconclusive (no result: L3MBTL1 block)
O=C(CSc1n[nH]c(=O)[nH]c1=O)c1cccc([N+](=O)[O-])c1	BAZ2B block inconclusive, G9a inh 31.6µM (no result: L3MBTL1 block)
Cc1ccc2nc(-c3cccc(NC(=O)c4cccc5c(Cl)cccc45)c3)oc2c1	none (no result: L3MBTL1 block)
Cn1c(SCC(=O)NNC(=S)Nc2ccccc2)nnc1-c1ccncc1	G9a inh 71µM (no result: L3MBTL1 block, HP1b binding inh, JMJD2A Tudor)
COCc1ccc(C(=O)NC2CCCc3c2cnn3-c2cc(C)cc(C)c2)s1 (centres undefined)	none (no result: L3MBTL1 block, G9a inh)
Fc1ccc(N2CCN(Cc3ccccn3)CC2)cc1	BAZ2B block 50µM, HP1b binding inh inconclusive, JMJD2A Tudor 11µM, G9a inh 3.5µM
N/C(=N/OS(=O)(=O)c1ccc([N+](=O)[O-])cc1)c1ccncc1	G9a inh 10µM
Clc1ccc2c(c1)-c1nnc(Br)n1-c1ccccc1S2	L3MBTL1 block inconclusive, G9a inh 10µM
COC(=O)c1ccc(NC(=O)CSc2ncc3c(n2)-c2cc(Cl)ccc2N(Cc2ccccc2)S3(=O)=O)cc1	none (no result: L3MBTL1 block)
CCC1CN(C(=O)N2CCC(C(=O)NCCc3ccccc3Cl)CC2)c2cc(C)ccc2O1 (centres undefined)	none (no result: L3MBTL1 block)
Cc1ccc(C(=O)Nc2ncn[nH]2)cc1	BAZ2B block 50µM, JMJD2A Tudor inconclusive, G9a inh inconclusive
Cc1ccc(NC(=O)COC(=O)C2CC(=O)N(Cc3ccccc3)C2)cc1S(=O)(=O)N(C)C (centres undefined)	G9a inh 40µM
CN(C)c1ccc(C(=C2C=CC(=[N+](C)C)C=C2)c2ccccc2)cc1	G9a inh 11µM (no result: L3MBTL1 block, BAZ2B block, HP1b binding inh, JMJD2A Tudor)
O=C(/C=C/Nc1ccc(Nc2ccccc2)cc1)c1cccs1	L3MBTL1 block inconclusive, BAZ2B block 13µM, HP1b binding inh inconclusive, JMJD2A Tudor inconclusive, G9a inh 4µM
O=C(NCc1ccccc1)c1ccc2nc(-c3ccco3)c(-c3ccco3)nc2c1	BAZ2B block 50µM, JMJD2A Tudor 20µM, G9a inh 1.8µM (no result: L3MBTL1 block)
CCOC(=O)c1c(C)[nH]c(CCC(=O)Nc2ccccc2C(=O)OC)c1C	none (no result: L3MBTL1 block)
CCOC(=O)c1c(C)[nH]c(C)c1S(=O)(=O)N1CCCC(C(=O)Nc2cccc(CC)c2)C1 (centres undefined)	none (no result: L3MBTL1 block)
CC(=O)Nc1ccc(S(=O)(=O)N2CCC(c3nnc(-c4ccc(C)cc4)o3)CC2)cc1	G9a inh 28µM
Cc1ccc(N2NC(C)(c3cccs3)NC2=S)cc1 (centres undefined)	BAZ2B block inconclusive, JMJD2A Tudor inconclusive, G9a inh 8.9µM
COc1ccc(-n2c(=O)c3ccccc3n(Cc3ccc(F)cc3Cl)c2=O)cc1OC	none (no result: L3MBTL1 block)
Nc1cccc2c3c(oc12)CCCC3	G9a inh 40µM (no result: L3MBTL1 block)
CC(C)[C@H](NC(N)=O)C(=O)Nc1cccc(S(=O)(=O)N2CCOCC2)c1	G9a inh 35µM
Cc1ccc(NC(=O)c2ccc(OC(F)(F)F)cc2)cc1S(=O)(=O)N(C)C	none
COc1ccc(Nc2ncc(C(=O)Nc3cccc(OC)c3)c3ccccc23)cc1	none (no result: L3MBTL1 block)
COc1ccc(N2CCN(C(=O)c3ccccc3N(C)S(=O)(=O)c3ccc(C)cc3)CC2)cc1	BAZ2B block 40µM, JMJD2A Tudor inconclusive, G9a inh inconclusive (no result: L3MBTL1 block)
COc1ccc(-c2nc(NC(=O)c3[nH]c(C)c(C(C)=O)c3C)sc2C)cc1	BAZ2B block inconclusive, JMJD2A Tudor inconclusive, G9a inh 50µM (no result: L3MBTL1 block)
C=CCc1cccc2cc(C(=O)Nc3ccc(S(=O)(=O)Nc4nnc(CC)s4)cc3)c(=O)oc12	BAZ2B block 22µM, HP1b binding inh 28µM, JMJD2A Tudor 28µM, G9a inh inconclusive
Cc1ccc(S(=O)(=O)Nc2ccc3c(c2)ncn3C(C)(C)C)cc1	none
CCN(c1ccccc1)c1ccc2cc(S(=O)(=O)N3CCCC3)ccc2n1	none (no result: L3MBTL1 block)
CCOc1cc(-c2nc(C)c(C(C)=O)n2O)ccc1OCC(=O)Nc1cccc(C)c1	G9a inh 50µM
COc1ccc(CCNC(=O)c2ccc3c(c2)CCN3S(C)(=O)=O)cc1	none (no result: L3MBTL1 block)
Cc1ccc(CN(Cc2cccn2-c2nnc(N3CCCC3=O)s2)C(=O)Nc2ccccc2Cl)cc1	none (no result: L3MBTL1 block)
O=C(Nc1ncc(Cc2ccccc2)s1)C1CCN(C(=O)c2ccco2)CC1	none (no result: L3MBTL1 block, BAZ2B block, G9a inh)
O=C(COC(=O)c1ccc2c(c1)OCO2)Nc1ncc(Cl)cc1Cl	none
